Screens as filed in PubChem BioAssay.
Shown are actives, neighbours in structure and some others; about 6% of the full set was active somewhere.
ERK AVP inh = qHTS Assay for Inhibitors of the ERK Signaling Pathway using a Homogeneous Screening Assay; Potency, µM (series often up to 57.5 µM), hits mostly inhibitors; 72,000 tested, 0.99% active; HEK293-V1b, vasopressin-stimulated pERK AlphaScreen; also: nearly all actives have a fitted effect of over 55% in size
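Overnight-seeded V1b-HEK293 cells in 1% FBS got compound, then vasopressin (25 nM final, 5 min, 37C), then lysis buffer. AlphaScreen detection of phospho-ERK; activity normalized to basal and full-stimulation controls.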
CRE Fsk mod = Cell signaling CRE-BLA (Fsk stim); 71,000 tested, 2.5% active; CHO CRE-bla reporter (cAMP response element driving beta-lactamase), forskolin EC10, beta-lactamase ratio; AID 662, 2007; Potency, µM (series often up to 38.2 µM), hits mostly activators; active = well fitted activation curve with a large enough effect in the signal ratio, with a control signal flat, not every such curve was filed as active; inconclusive = small, poorly fitted or top-dose-only effect, or effect the other way, or a change in a side signal; the % refers to the signal ratio
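qHTS titration format; CRE-bla CHO reporter; stimulus EC10 NKH 477, a water-soluble forskolin. Read: CCF4 460/530 nm ratio. Potency expressed as AC50 for activators or inhibitors.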
HEK293 cAMP ctrl = qHTS Assay for Agonists of the Thyroid Stimulating Hormone Receptor: Activators of Intracellular cAMP Concentrations in Parental HEK 293 | 73,000 tested, 2.5% active | parental HEK293 CNG cAMP sensor, membrane potential fluorescence | Potency, µM (doses to about 57.1 µM), most hits filed as activators; also: nearly all actives have a fitted effect of over 55% in size
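Counterscreen for endogenous-receptor signalling: CNG-channel HEK 293 cells report cAMP rise by membrane depolarization. After 60 min dye equilibration with 100 uM RO 20-1724, compounds incubated 30 min before bottom-read fluorescence at 590 nm.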
TSHR ag = qHTS Assay for Agonists of the Thyroid Stimulating Hormone Receptor; 73,000 tested, 0.48% active; AID 926, 2007; Potency, µM (top dose mostly 57.1 µM), usual class: activators; HEK293-CNG-TSHR cells (CNG channel as cAMP sensor), membrane potential dye, cAMP; Thyrotropin receptor (Homo sapiens), P16473; active = well fitted activation curve with a large enough effect in the main read-out, with a control signal flat, not every such curve was filed as active; inconclusive = small, poorly fitted or top-dose-only effect, or a change in a side signal; inactive = no such curve, though single readings can be large or run the other way; reference of the percent scale not stated here;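 also: the control signal comes from parental cells without the receptor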
Target sequence (P16473 whole entry, looked up): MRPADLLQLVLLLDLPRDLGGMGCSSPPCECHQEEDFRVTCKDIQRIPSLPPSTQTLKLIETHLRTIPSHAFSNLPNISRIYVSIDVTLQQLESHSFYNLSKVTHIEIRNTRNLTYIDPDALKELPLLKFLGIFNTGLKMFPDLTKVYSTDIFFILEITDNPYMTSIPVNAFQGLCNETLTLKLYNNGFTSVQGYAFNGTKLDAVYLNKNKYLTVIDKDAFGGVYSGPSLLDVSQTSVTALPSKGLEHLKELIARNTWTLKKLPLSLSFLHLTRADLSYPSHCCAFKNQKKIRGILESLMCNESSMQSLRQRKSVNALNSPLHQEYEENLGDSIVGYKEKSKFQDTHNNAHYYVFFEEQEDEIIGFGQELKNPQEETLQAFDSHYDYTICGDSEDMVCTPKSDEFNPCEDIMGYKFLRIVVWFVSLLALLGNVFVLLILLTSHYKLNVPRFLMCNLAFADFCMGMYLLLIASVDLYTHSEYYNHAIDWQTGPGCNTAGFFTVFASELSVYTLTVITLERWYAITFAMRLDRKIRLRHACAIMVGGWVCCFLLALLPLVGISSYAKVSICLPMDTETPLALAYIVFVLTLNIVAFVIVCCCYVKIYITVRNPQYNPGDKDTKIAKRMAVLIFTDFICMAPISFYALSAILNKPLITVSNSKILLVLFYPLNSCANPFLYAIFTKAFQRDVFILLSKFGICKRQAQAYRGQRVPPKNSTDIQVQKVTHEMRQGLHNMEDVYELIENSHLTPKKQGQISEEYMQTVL
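cAMP rise detected as CNG-channel membrane depolarization by fluorescent dye (emission 590 nm), 30 min after compound, following 60 min dye loading containing 100 uM RO 20-1724 at room temperature. Cells: TSHR/CNG HEK 293, with parental CNG HEK 293 as control.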
A number is an active result; n = inactive; u = inconclusive; x = not tested or not shown; [ ] = another dose, or the depositor's remark. Unless noted, calls follow the shape of the dose curve; as a rule, active = well fitted curve in the direction sought with a large enough effect; inconclusive = small, poorly fitted or top-dose-only effect, or another doubt; inactive = no such curve, though single readings can be large; an effect the other way counts as inactive or inconclusive.

SMILES	ERK AVP inh	CRE Fsk mod	HEK293 cAMP ctrl	TSHR ag
Cc1ccc2nc(CSc3nnc(-c4ccco4)o3)cc(=O)n2c1	u	u	n	n
COc1cc2c(C(=O)NCCCN3CCN(c4cccc(Cl)c4)CC3)cn(C)c(=O)c2cc1OC	n	4µM	n	n
C=C[C@H]1CN2CC[C@@H]1C[C@H]2[C@@H](O)c1ccnc2ccc(OC)cc12	n	n	x	x
COc1cccc(NC(=O)c2oc3ccccc3c2NC(=O)C(C)(C)C)c1	n	n	1µM	u
CCOCCCNC(=O)c1cn(C)c(=O)c2cc(OC)c(OC)cc12	n	5µM	n	n[11.4 µM]
CCCC/C=C/C(NC(=O)Oc1cccc(C(F)(F)F)c1)c1ccccc1 (centres undefined)	n	n	25µM	u
COCCN(CCOC)c1ncnc2c1cnn2-c1ccc(Cl)cc1	n	10µM	n	n
CC(=O)Oc1c2occc2cc2ccc(=O)oc12	n	n	n	n
O=C(CSc1n[nH]c(=O)[nH]c1=O)c1ccccc1	n	n	n	n
COC(=O)c1ccc(NC(=O)c2sc3nc(-c4ccccc4)cn3c2C)cc1	n	n	31.6µM	u
CO[C@@H]1/C=C\O[C@@]2(C)Oc3c(C)c(O)c4c(c3C2=O)C(=N[C@H]2CC[C@H](O)O[C@@H]2C)C=C(NC(=O)/C(C)=C\C(=O)[C@@H]2C[C@@H]2[C@@H](O)[C@H](C)[C@@H](O)[C@H](C)[C@H](OC(C)=O)[C@@H]1C)C4=O	n[11.5 µM]	n[7.6 µM]	n[11.4 µM]	n[11.4 µM]
COc1cc2c(C(=O)NCc3ccccn3)cn(C)c(=O)c2cc1OC	n	5µM	n	n
CC(=O)Nc1cc(-c2nn(CC(=O)N3CCCCC3)c(=O)c3ccccc23)ccc1N1CCOCC1	n	u	n	n
O=C(O)C1(C(=O)O)CCN(S(=O)(=O)c2ccccc2)CC1	n[11.5 µM]	u	n[11.4 µM]	n[11.4 µM]
Cc1coc2c(C)c3oc(=O)c4c(c3cc12)CCC4	u	u	n	x
O=C1c2ccccc2C(Nc2ccc(Cl)cn2)N1c1ccccn1 (centres undefined)	n	n	16µM	u
Cc1c(C(=O)OC2CCCC2)[nH]c2c1C(=O)CC(c1ccco1)C2 (centres undefined)	25.1µM	0.501µM	n	x
COc1ncc2nc(C)c(=O)n(C)c2n1	n	n	n	n
Oc1c(C(c2ccccc2)N2CCCCC2)sc2ncnn12 (centres undefined)	x	u	n	n
CSc1nsc(SCC(=O)N2CCCc3ccccc32)n1	n	u	u	u
C[C@@H](c1ccccc1)N1C(=O)[C@H]2[C@H]3[C@H](O)[C@H](O)C/C(=N/OCc4ccccc4)[C@H]3CC[C@@H]2C1=O	n[11.5 µM]	x	n[11.4 µM]	n[11.4 µM]
Cc1noc(C)c1-c1nc(NCc2ccccc2)c2ccccc2n1	n	n	25µM	u
C/C=C\C1=C(CO)C(=O)[C@@H]2OC2C1=O (some centres undefined)	n[11.5 µM]	x	n[11.4 µM]	n[11.4 µM]
Cc1nc(N2CCOCC2)c2nc(-c3ccccc3)n(CCCN3CCCCC3C)c2n1 (centres undefined)	n	n	u	u
c1ccc(-n2c(SCc3nc(-c4cccs4)no3)nnc2-c2ccco2)cc1	n	5µM	u	u
SMILES	ERK AVP inh	CRE Fsk mod	HEK293 cAMP ctrl	TSHR ag
c1csc(CCNc2ncnc3sc4c(c23)CCC4)c1	u	n	20µM	u
COc1ccccc1NC(=O)CSc1nc2nc(C)cc(C)c2c(=O)[nH]1	n	10µM	n	n
COc1cc(C(c2sc3nc(C)nn3c2O)N2CCOCC2)cc(OC)c1OC (centres undefined)	x	n	n	n
Cc1ccccc1-c1cncnc1NCc1cccs1	25µM	n	16µM	u
CC1CCCC(C)N1C(=O)c1cc(-c2cccs2)on1 (centres undefined)	n	u	n	20µM
COC(=O)c1ccc(CSc2nc3c(c(=O)n2-c2ccc(F)cc2)SCC3)o1	u	u	n	3.2µM
COc1cccc(-c2cncnc2NCc2cnc(C)cn2)c1	n	n	n	n
CCOC(=O)c1cc(-c2ccncc2)nc2c1c(C)nn2-c1ccccn1	n	3.2µM	u	u
COC(=O)c1ccc(C(NC(=O)OCc2ccccc2)/C(F)=C/[C@@H](C)C(=O)NCc2cccnc2)cc1 (some centres undefined)	n	n	n	x
O=C(O)CCCC[C@@H]1SC[C@H]2NC(=O)N[C@H]12	x	u	n	n
N#Cc1nc(-c2ccc(F)cc2)oc1NCc1cccc2c1OCO2	7.9µM	10µM	u	u
Cc1nn(Cc2ccccc2)c(Cl)c1C(=O)OCc1nnc(-c2ccccc2)o1	n	n	u	u
Cc1ccc(-c2nnc3sc(C4COc5ccccc5O4)nn23)cc1 (centres undefined)	n	n	25µM	u
